Screening data deposited in PubChem BioAssay by several laboratories.
The list is not random: actives were taken first. Their share in the collection is about 0.96%.
HDAC3 inh – blocks human histone deacetylase 3; O15379; 320,000 tested, 0.15% active; recombinant HDAC3, fluorogenic peptide/trypsin coupled, fluorescence; AID 2718; inhibition, % at 8.3 µM; in the data active = inhibition above about 26%, passing the limit was not always enough
DAGLB inh – blocks human DAGLB lipase activity; Q8NCG7; HEK293T DAGLB membrane lysate, EnzChek fluorogenic substrate; inhibition, % at 5.17 µM; 340,000 tested, 0.059% active; in the data active = inhibition above about 34%;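 also: 0% = enzyme with vehicle and 100% = wells lacking enzyme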
V-ATPase pHluor – regulators of yeast V-ATPase proton transport. response, % at 10 µM. S. cerevisiae, pHLuorin cytosolic pH fluorescence. 350,000 tested, 0.37% active; in the data active = response mostly above about 7.3%, no sharp cut-off; inactive = mostly below about 5.4%; also: actives read high
Rtt109 Vps75 – blocks Candida albicans Rtt109/Vps75 acetyltransferase activity. Q5AAJ8. purified Rtt109/Vps75, ThioGlo CoA-SH fluorescence, 4 h. inhibition, % at 34.9 µM. 330,000 tested, 0.16% active. AID 540336;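 active = inhibition of at least 50% in every replicate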
Target sequence (Q5AAJ8 whole entry, looked up): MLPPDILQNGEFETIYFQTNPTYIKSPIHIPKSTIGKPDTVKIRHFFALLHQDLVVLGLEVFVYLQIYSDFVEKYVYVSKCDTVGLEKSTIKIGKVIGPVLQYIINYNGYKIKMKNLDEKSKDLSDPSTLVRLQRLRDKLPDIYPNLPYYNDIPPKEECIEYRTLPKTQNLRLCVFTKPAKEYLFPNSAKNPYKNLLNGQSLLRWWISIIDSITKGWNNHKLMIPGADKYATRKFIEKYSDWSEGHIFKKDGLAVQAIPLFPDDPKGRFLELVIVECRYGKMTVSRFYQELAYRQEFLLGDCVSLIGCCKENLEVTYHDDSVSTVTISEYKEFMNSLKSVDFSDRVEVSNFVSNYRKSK
beta cell repl – MIN6 beta-cell proliferation induction; MIN6 cells proliferation, ATPlite luminescence, 48 h; cells starved in 0.2% serum; 100% = growth in 10% serum; proliferation, % at 10 µM; 330,000 tested, 0.29% active;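 active = compounds whose signal lies at least 3.5 SD above the mean of all wells on their plate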;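 also: 0% = DMSO-treated cells in low-serum medium and 100% = 10% serum control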
Numbers without * were called inactive; ? = inconclusive; . = no result given.

SMILES	HDAC3 inh	DAGLB inh	V-ATPase pHluor	Rtt109 Vps75	beta cell repl
CCOC(=O)C1=C(C)NC(C)=C(C(=O)OCC)C1C(=O)OCC(=O)NCCc1ccc(S(N)(=O)=O)cc1	0.3	-4.6	-7.4	53.4*	-3.9
Cc1ccc(NC(=O)COC(=O)C2(C)CC2(Cl)Cl)cc1S(=O)(=O)N1CCOCC1 (stereo not given)	.	2.4	23.2*	-2.5	2.3
O=C(CSCc1ccco1)c1cccs1	91.5*	-0.9	1.6	-5.7	-2.0
O=C(CN(c1ccccc1F)S(=O)(=O)c1ccccc1)Nc1ccccc1C(=O)N1CCOCC1	0.9	0.9	-0.2	-5.1	-1.4
CCN1/C(=C/C=C/c2sc3ccccc3[n+]2CC)Sc2ccccc21	-0.5	12.3	-1.7	65.7*	-8.1
CN(C)c1ccc(NC(=O)COC(=O)c2ccc3c(c2)OCO3)cc1	33.4*	-1.3	-0.4	4.4	-1.8
Cc1ccc(S(=O)(=O)N2CCN(CC(=O)Nc3ccccc3Cl)CC2)cc1	.	-0.7	2.2	-16.0	-1.6
COc1cccc(C(=O)N2CCOCC2)c1OC	3.9	-0.8	-2.5	-2.0	-0.6
CN1CCCN(C(=O)c2cc3c(s2)CCCC3)CC1	-1.3	-1.9	2.1	18.3	1.9
O=C(c1ccc2nc(-c3ccccc3)c(-c3ccccc3)nc2c1)N1CCCCC1	-8.6	-3.9	3.1	-3.6	-2.4
CN1CCN(c2nc3c(c(=O)[nH]c(=O)n3C)n2Cc2ccc(Cl)cc2)CC1	-7.0	-0.7	4.8	66.6*	0.5
CCN(CC)C(=O)c1sc2[nH]c(=S)n(-c3ccccc3)c(=O)c2c1C	0.4	-1.6	4.3	-3.0	-3.5
CCCN1C2=C(C(=O)CC(C)(C)C2)C(c2ccc(F)cc2)C2=C1c1ccccc1C2=O (stereo not given)	1.5	3.9	1.4	-10.0	-4.5
CCOCCn1c(=NC(=O)/C=C/c2ccccc2Cl)sc2cc(NC(C)=O)ccc21	-4.1	-3.1	-18.5	1.9	-1.2
O=C(N/N=C/c1coc2ccccc2c1=O)c1cc(Br)c(O)c(Br)c1	46.2*	5.2	3.4	-0.2	0.7
COc1ccccc1C(=O)Nc1nnc(CCc2ccccc2)s1	5.1	-6.1	0.0	2.7	-1.3
CC(C)C[C@H](NC(=O)c1nc[nH]c1C(=O)NCC(=O)OC(C)(C)C)C(=O)OC(C)(C)C	30.3*	-3.0	-2.2	-27.7	-5.8
O=C(N/N=C/c1sc(N2CCCCC2)nc1-c1cccs1)C1CC1	-0.5	2.5	2.0	0.9	-1.0
Cc1nn(C)cc1C(C(=O)NC1CCCCC1)N(CCc1ccccc1)C(=O)c1cnccn1 (stereo not given)	-0.1	2.7	1.5	1.4	-0.9
Cc1ccccc1C(=O)N/N=C/c1ccc([N+](=O)[O-])s1	-0.6	1.0	-0.2	4.2	-4.5
N#C/C(=C\c1ccc([N+](=O)[O-])o1)C(=O)Nc1ccc(F)cc1	1.6	8.0	113.8*	-1.2	-6.8
Cc1oc2ccc(O)cc2c1C(=O)c1ccccc1	-1.9	-2.2	2.0	-11.7	-1.3
CCc1ccc(Nc2c([N+](=O)[O-])c(=O)oc3ccccc23)cc1	8.4	3.7	-3.9	-3.1	-1.6
O=C(Cc1ccc2cccnc2c1)c1ccc(O)cc1O	.	-6.6	1.1	59.6*	0.1
COC(=O)CS(=O)(=O)c1nnc([C@H](Cc2ccccc2)NC(=O)OC(C)(C)C)o1	55.4*	1.9	0.0	1.9	-4.4
SMILES	HDAC3 inh	DAGLB inh	V-ATPase pHluor	Rtt109 Vps75	beta cell repl
Cc1cccc(CS(=O)(=O)c2nnc([C@H](Cc3ccccc3)NC(=O)OC(C)(C)C)o2)c1	60.7*	4.6	4.3	5.7	-6.0
Cc1ccc(C(=O)NCCNC(=O)COc2ccc(C)c(C)c2)cn1	-0.3	-2.6	-4.0	.	2.0
Cc1ccc(NC(=O)CCn2c(=O)[nH]c3ccsc3c2=O)cc1	-1.3	0.0	-0.3	-1.5	-3.0
COc1ccccc1C(=O)Nc1ccc(OCC(=O)N2CC(C)CC(C)C2)cc1 (stereo not given)	0.1	-1.3	2.4	53.5*	-0.4
CCOC(=O)c1c(C)[nH]c(C2=NNC(=NC3CC3)SC2)c1C	4.6	-5.1	1.1	70.7*	-5.0
O=C(CCCOc1ccccc1)n1nnc2ccccc21	-0.4	0.9	-1.6	-3.2	-1.3
O=C(CNC(=O)c1ccc(F)cc1)c1ccc(Cl)cc1	1.0	-2.3	1.4	52.4*	-0.5
O=C(CCCN1C(=O)c2ccccc2C1=O)N1CCCCC1	-12.2	1.3	-3.1	-10.7	-1.9
O=C(Oc1ccc(-n2cnnn2)cc1)c1ccco1	35.6*	0.5	-1.5	-0.9	1.2
O=C(NCCCn1ccnc1)c1cccc(S(=O)(=O)N2CCCCCC2)c1	0.6	-2.6	-2.2	9.6	-0.2
CCn1c(SCC(=O)Nc2cc(OC)c(OC)c(OC)c2)nnc1-c1cccs1	.	-2.1	-0.2	63.5*	-1.9
Cc1cc(NC(=O)CSc2cc(C)c3ccccc3n2)no1	-1.1	-7.4	-4.1	-7.7	7.3
CC(C)CCCCCCNC(=S)Nc1ccc(S(=O)(=O)N2CCOCC2)cc1	29.4*	-2.2	-5.3	47.5	-3.6
Cc1nc(C(C)(C)O)n(-c2ccccc2)n1	-10.1	0.0	-1.3	1.5	-0.7
CC#CCN(CC#CC)S(=O)(=O)c1ccc(-n2cnnn2)c(OC)c1	-1.4	-1.5	-1.4	53.7*	0.0
CCNCc1cc(Cl)cc(OC)c1OC(C)C	2.4	-0.8	-1.5	-8.3	-2.5
Cc1ccc(C(=O)NCCCNC(=O)COc2ccc(C)c(C)c2)cn1	-2.4	-1.3	-1.3	55.2*	-1.5
Cc1ccc(NC(=O)COC(=O)c2ccco2)cc1S(=O)(=O)N1CCOCC1	-0.6	2.0	-3.8	11.1	4.1
Cc1ccc(N2C(=S)NC3c4cc(Cl)ccc4OC2(C)C3C(=O)N(C)C)cc1 (stereo not given)	4.4	-0.2	2.9	11.8	10.2*
Cn1c(=O)c([N+](=O)[O-])c(NCCc2ccccc2)c2ccccc21	-4.4	-0.3	-4.6	2.1	4.9
O=C(/C=C/c1ccc(Cl)cc1)c1ccc([N+](=O)[O-])o1	3.8	-2.6	12.1*	-18.6	-9.0
CCCCC(CC)CN=C(N)NC(N)=NCCCCCCN=C(N)NC(N)=NCC(CC)CCCC (stereo not given)	?	9.1	84.3*	-2.2	-8.3
Cc1cccc(NC(=O)c2nc[nH]c2C(=O)NC[C@@H](C)O)c1	.	-3.8	-0.5	.	.
CC(C)OP(=O)(c1ccc(N(C)C)cc1)C(O)c1ccncc1 (stereo not given)	-4.4	-5.3	4.4	-5.4	0.1
CCCC(=O)Nc1sc(C)c(-c2ccc(C(C)CC)cc2)c1C#N (stereo not given)	-5.1	-7.7	15.7*	4.1	0.8
c1ccc(-n2c3ccccc3c3ccccc32)cc1	3.0	.	0.5	.	-2.2
COc1ccc(N(C(=O)c2ccco2)C(C(=O)NC2CCCC2)c2ccncc2)cc1 (stereo not given)	-7.5	0.7	1.7	-5.6	4.0
